Source: paper PMC12136788
Over roughly 24,000 sequences, “enrichment r” has its median near 0.99; the highest 2% begin near 3.7. Shown is part of a subset that was picked to be rich in the highest values.

T1: UNK ZnF1-3 (human, UniProt Q9C0B0 31-174)
T1 sequence: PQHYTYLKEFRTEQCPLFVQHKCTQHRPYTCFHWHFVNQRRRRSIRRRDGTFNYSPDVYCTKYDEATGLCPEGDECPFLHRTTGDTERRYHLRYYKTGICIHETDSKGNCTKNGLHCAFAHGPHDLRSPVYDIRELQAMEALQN

B1: 1003750_1005305_5821_CDS_ENSG00000060237_ENST00000535572|human|control|control (ssRNA)
RNA: GGGAGUUCUACAGUCCGACGAUCAUGAACAGACUUUGCAUCUUCUGACUUAUUUUUACCCUCUUUCUGGGCACCGUCUGCUGCAACAGAAACCUGAAAUCGUCCCAUCUUAAAAACACCAGCUCCUGAACUAGUUGCUAGGACCAACAGAGGAUUGAGCAUCA
B2: 9430860_9430980_9933_3pUTR_ENSMUSG00000040209_ENSMUST00000041124|mouse|control|control (ssRNA)
RNA: GGGAGUUCUACAGUCCGACGAUCUUUAAAAAGAACCAACUACUAUUUGACUCUAACCCAAUCCUUCAGUAUCUGGUAUGCGCUUUGUUUUUUCCCUUGCUAACACUAGGCCCUUUCUGUGCACUGCCAGCCAAGCACAGGCAGCAACAGAGGAUUGAGCAUCA
B3: 93812015_93812135_631_5pUTR_ENSG00000117505_ENST00000370272|human|control|control (ssRNA)
RNA: GGGAGUUCUACAGUCCGACGAUCGAUUUCUCAAAAAGUCGCCCUCGGAGAGUGAUCCCGGGGGGUGCUUUGCGAAGAGGGUGCAGAAAAUGAACGGAGGAGCAGCUGGCUUGAGGGCUGGGAACACUCGCGUGUGUGAGAGAUCAACAGAGGAUUGAGCAUCA
B4: chr5:128448638:128448639:+_ENSG00000066583_ENST00000173527|hu_mus|hu_hu_hu_mus_False|28_28 (ssRNA)
RNA: GGGAGUUCUACAGUCCGACGAUCGGCACUCGCCUUAAUUAGGUUCUGAAUUUCCUUGAACUUCGGGUGGUCUUUGUCAGCCACCAGCUGUAGGAGGACAGCCUCACUCGUGGUCACGAUGAUCCCAGUGCGGGCAAGACGCUCCAACAGAGGAUUGAGCAUCA
B5: chr6:48548902:48548903:+_ENSMUSG00000052751_ENSMUST00000163452|mus_mus|FALSE|FALSE (ssRNA)
RNA: GGGAGUUCUACAGUCCGACGAUCAAGGAACAAAACAAGACCCAGUAGGCAGAAGUCAUAGGAAAGCAGAAUCCAAUCACUAUAAGUAAGAAAUGUCUAACAAUUAGACUCGCCCUACGAUAGAAGUAGUGCCUUCUGGAGGUACAACAGAGGAUUGAGCAUCA
B6: chr2:47635579:47635580:+_ENSG00000095002_ENST00000543555|hu_hu|motif|central (ssRNA)
RNA: GGGAGUUCUACAGUCCGACGAUCACUCUAUACUGACGAACCAGAAGAAGAUCUUUUACAAAAGAUUCAAAAUUCAUUUUACGGAGCACAACACUCUGCAGAUUCUUUGCUCCUGCCGGCCCCAUGUACUUGAUCACCCCCUGGCAACAGAGGAUUGAGCAUCA
B7: chr15:12740188:12740189:-_ENSMUSG00000022195_ENSMUST00000057256|mus_hu|FALSE|FALSE (ssRNA)
RNA: GGGAGUUCUACAGUCCGACGAUCAUAAAUGAAGUAUGAAUGAAUCUCAUACAGCUCAACAGACCUGGGGGAAAAGUGAAGACAAACAAACAAACAAACAAAAAAAAAAACAAAACCCUAAAAAAUACUUAAGGAAGACAGAUACAACAGAGGAUUGAGCAUCA
B8: chr4:117881997:117881998:-_ENSMUSG00000033295_ENSMUST00000150096|mus_hu|FALSE|FALSE (ssRNA)
RNA: GGGAGUUCUACAGUCCGACGAUCCAGAAGUCAUACAAAAUAAGGAUCCAAAGUGAACUCAAGAAAAAAAAAAACAAAACAAAAUAAACCCCAACCCCUACAGUGGCCCAUUCUGCAGAUACGGAUUCGCGAAAGGAAAAAUCACAACAGAGGAUUGAGCAUCA
B9: chr4:103718443:103718444:-_ENSG00000109332_ENST00000394803|perfect_dup|FALSE|FALSE (ssRNA)
RNA: GGGAGUUCUACAGUCCGACGAUCAAAGCUGGAAGAACUUAAGUCUUCUCAGAUGAGCAUGUGAAUGAAUGGAGGGAGGUAAACAAAAAAUAAAAUUAAAAAAGAUGAGGUCUGAUAGGGGAGCAGCCGGAUAAGAAAAUCAAACAACAGAGGAUUGAGCAUCA
B10: chr9:15453159:15453160:+_ENSG00000164975_ENST00000490969|hu_hu|FALSE|FALSE (ssRNA)
RNA: GGGAGUUCUACAGUCCGACGAUCAUGAUGCACAAGCCUUAUGUCAGUAAUGACAAUGACAUGUUCACAGUCUCCCUGAUGACAGUAUAAGUAAGGAAAACCCAGUUUAAUACACAAGUCAUUGAAGGUGAAAUCUUCCAUUCUCAACAGAGGAUUGAGCAUCA
B11: chr10:60895279:60895280:-_ENSMUSG00000020091_ENSMUST00000020288|mus_mus|FALSE|FALSE (ssRNA)
RNA: GGGAGUUCUACAGUCCGACGAUCACUGGAAGAUGUUUUGUUAAAAAAGUUGUAGUUCAAAAUUGUACUGAAAACUUAUCUAAAAAUAGGUCUGUAGUCAUCUUAAAAAUAAAAGGUCUCUCCUCUGAUAAGGAGAGACUGAUACAACAGAGGAUUGAGCAUCA
B12: 176792147_176792267_4022_3pUTR_ENSG00000144320_ENST00000272748|human|control|control (ssRNA)
RNA: GGGAGUUCUACAGUCCGACGAUCACAUGAUAGGGAGUAAAAGGCAGAGGCCAGCUUCAGAUGGGGAGUUUGGGAAGGCAUCUCUCUGAGGAGGCAAAAUUUAAGCUGAAAUCUGAGGCAGGAAAGGGCAUGGUCAGAGAACUGCAACAGAGGAUUGAGCAUCA
B13: 54500970_54501090_1431_3pUTR_ENSMUSG00000039156_ENSMUST00000071083|mouse|control|control (ssRNA)
RNA: GGGAGUUCUACAGUCCGACGAUCAGCUGCAUCUCAGCAUUUUGCCUCUUAAUAUUGUAGUACUGUACUUCAACUUCGUGUGUUAGCUGAAGCCAUUUCUGUAGUGCGUCAGGGACAGACCAGCUGCUUCUCAGUUCAAACUCCCAACAGAGGAUUGAGCAUCA
B14: chr2:217001844:217001845:+_ENSG00000079246_ENST00000392132|hu_hu|hu_hu_hu_mus_False|18_28 (ssRNA)
RNA: GGGAGUUCUACAGUCCGACGAUCACCAACUUGAGGAUUAGAUCUUUUGUCAUAAGCAUAUCGGACGAUGGCGACCAUGUUUAACUCAUCCAAAGCAUGAACGAGAGAGGAAAGUGCAACUGCAGCUGCCUCAUCAUCCUUUGCCAACAGAGGAUUGAGCAUCA

biological target: T1, UNK ZnF1-3; assay: nsRBNS (natural sequence RNA bind-n-seq); RBNS binding buffer (assumed for nsRBNS): 25 mM Tris pH 7.5, 150 mM KCl, 3 mM MgCl2, 0.01% Triton X-100, 500 ug/ml BSA, 20 U/ml SUPERase-In, 4 C; UNK is unkempt and MSI1 is Musashi-1; names of the RNAs are library labels; protein concentration not given here; high values mean tight binding

Row | Binder | binding signal [enrichment R]
1 | B1 | 1.34
2 | B2 | 0.957
3 | B3 | 1.73
4 | B4 | 0.734
5 | B5 | 2.2
6 | B6 | 1.41
7 | B7 | 6.86
8 | B8 | 7.45
9 | B9 | 21.1
10 | B10 | 1.02
11 | B11 | 0.617
12 | B12 | 3.56
13 | B13 | 1.01
14 | B14 | 1.42
